# From the OligoGym collection
# Target: AP1S1
# Assay: pooled miR-30 sensor sort-seq; sequence = guide strand
# Settings: shRNA
# Further: reference of the scale not given here.
row,Sequence,sensor-assay potency score (higher = more potent)
1,TTGAAGATGATGTCCAGCTCGC,0.319
2,TCTAAGAGCTCCACGTATCGGT,0.301
3,ATAGACAACTTTGAGGTCCCTC,0.0527
4,TTTGCAGCCGCAGTTTTCCCTG,-0.931
5,TAAGAGCTCCACGTATCGGTGG,0.135

# Target: AP2B1
# Assay: as above
# Settings: shRNA
row,Sequence,sensor-assay potency score (higher = more potent)
1,TTGTTTTTCACAGCCACCTGGA,-0.558
2,TAACAATTCTAGAAACTTCATT,-0.559
3,TTTAGTTCAAATATTTCTCCTT,0.5
4,TTCATCGTGAAAACCCTCCAGG,-0.0807
5,TTTCAGTTCTGCCAGAACCTGA,-0.77
6,TTGTTTTGCAACTTGCTGGAAA,-0.458
7,AAAGAGAGAACTAACATCCTTC,0.773
8,TAGAAGATCACCTTGAGAGGGG,0.529
9,TAGAGAATCCAGAAATCCCTGA,0.164
10,TAGTTCCAGATTGTCAGTCTGC,-0.496
11,TTTCATTGTTGAGTTCAGCTTT,0.578
12,TCATCCTTCAAGCACTTGCGGA,-1.05
13,TTAGTTCAAATATTTCTCCTTT,0.546
14,TAATCTGAAACTGAAGTTCATT,-0.631
15,TAAATGACATTCCTTAATCTGA,-0.695
16,TAGCATATTCTTTCAGTTCTGC,0.583
17,TTCTGTAATTTTGTCTACCCGG,-1.02
18,TTCAGATCAAGTAAGTTGCTGT,1.15
19,TATTGTAGTAGTCAGAATCCTT,0.0218
20,TCGAACAAAGTCAACATCCACC,-0.757
21,TTCATTAGGACTTTTACCGCTG,0.615
22,AATAGTATAAACATTGTTGTTT,-0.183
23,TTTCTAGTAACTCATCTGCATT,-1.34
24,TTGTTGTTTTGCAACTTGCTGG,-0.34
